# The panel holds about 83,000 compounds, 20% with a hit somewhere; the sample as a whole holds those more often.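 Assay: single dose, 48 h. Readout: percent growth (0 = no net growth; negative = cell death). Active: <10.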 Values without a mark were called inactive. Activity calls are given as the source filed them.
# Legend:
# Assay in all cases: NCI-60 one-dose screen, 48 h (100 = growth as untreated, 0 = no growth, -100 = all killed)
# Conditions in all cases: 10 µM unless noted
# [1] = tested on: HCT-15 colon
# [2] = tested on: HT29 colon
# [3] = tested on: SNB-75 CNS
# [4] = tested on: SNB-19 CNS
# [5] = tested on: U251 CNS
# [6] = tested on: PC-3 prostate
# [7] = tested on: SK-MEL-5 melanoma
# [8] = tested on: UACC-62 melanoma
# [9] = tested on: LOX IMVI melanoma
# [10] = tested on: SK-MEL-28 melanoma
# [11] = tested on: SK-MEL-2 melanoma
# [12] = tested on: EKVX NSCLC
# [13] = tested on: SN12C renal
# [14] = tested on: UO-31 renal
# [15] = tested on: TK-10 renal
# [16] = tested on: ACHN renal
# [17] = tested on: CAKI-1 renal
# [18] = tested on: A498 renal
# [19] = tested on: CCRF-CEM leukemia
# [20] = tested on: MOLT-4 leukemia
SMILES,growth [1],growth [2],growth [3],growth [4],growth [5],growth [6],growth [7],growth [8],growth [9],growth [10],growth [11],growth [12],growth [13],growth [14],growth [15],growth [16],growth [17],growth [18],growth [19],growth [20]
CC(O)c1cnc(/C=C2\SC(=S)N(Cc3ccccc3)C2=O)s1 (stereo not given),83.6%,-8.15% (active),85.2%,97.9%,54.9%,34%,88.8%,90.3%,41.2%,89.3%,69.1%,98.1%,95.5%,93.5%,-18.5% (active),88.2%,87.8%,104%,18.8%,58.1%
C[C@H](NC(=O)[C@@H](C)N)[C@H](Oc1ccc2c(cnn2-c2ccc(F)cc2)c1)c1ccc2c(c1)OCCO2,34%,2.47% (active),61.6%,65.9%,34.7%,44%,-70% (active),-22.3% (active),-67.3% (active),-66.7% (active),65.8%,43.5%,42.6%,18.5%,70.5%,59%,20.4%,91.2%,15.5%,8.43% (active)
COc1cc2c(c(OC)c1OC)C(=O)CC(c1cccc(NC(=O)c3ccc(Br)cc3)c1)O2 (stereo not given),29.8%,46%,47.7%,64.6%,42.2%,20.9%,4.06% (active),18.8%,43.3%,57%,8.79% (active),74.3%,61.5%,34.9%,61.7%,52.4%,46.2%,36.2%,2.95% (active),-11.5% (active)
CCCCNc1ccc(C#N)c(OCCN(CC)CC)c1,102%,94.7%,88.2%,98.1%,103%,93.1%,93.9%,103%,102%,101%,105%,98.7%,105%,84.6%,108%,101%,98.6%,117%,94.8%,88.2%
CCn1c(=S)sc2c(Nc3ccc(F)cc3)nc(-c3cccnc3)nc21,88.2%,41.6%,13.7%,78.9%,34.3%,56%,87.7%,56.7%,69.5%,86.2%,63.1%,80.5%,84.1%,78.5%,58.2%,40.7%,55.1%,93.7%,102%,93.7%
CCCCOC(=O)OCc1cc(=O)c(O)co1,106%,101%,91.5%,99%,99.5%,99.6%,104%,99.4%,99.9%,107%,109%,99.7%,99.2%,92.1%,94.5%,97.7%,93.3%,110%,109%,102%
O=C(c1ccc(-c2nc(CSc3nc4ccccc4s3)no2)cc1)N1CCSCC1,68.5%,40.8%,91.9%,87.7%,61.6%,63.5%,24.6%,59.9%,55.2%,96.6%,45.7%,47.1%,82.3%,55.6%,55.1%,60.4%,63.5%,82.1%,71.2%,-1.49% (active)
CCOC(=O)C#Cc1c(C(=O)OCC)nnn1[C@@H]1O[C@H](CO)[C@H]2OC3(CCCCC3)O[C@H]21,-38.8% (active),7.93% (active),73.1%,96%,104%,86.7%,96.2%,91.6%,20.1%,101%,106%,105%,75.6%,5.58% (active),-3.79% (active),-53% (active),-99.7% (active),110%,6.89% (active),22.3%

# From PubChem BioAssay (NCI)
